Reference: ChEMBL document CHEMBL1157539, “Thousands of chemical starting points for antimalarial lead identification” (Nature, 2010)

Legend:
Type in all cases: functional
Plasmodium falciparum [1] = assay: GSK_TCMDC: Inhibition of Plasmodium falciparum 3D7 in whole red blood cells, using parasite LDH activity as an index of growth. Test compounds present at 2uM
Plasmodium falciparum [2] = assay: GSK_TCMDC: Inhibition of Plasmodium falciparum Dd2 in whole red blood cells, using parasite LDH activity as an index of growth. Test compounds present at 2uM
HepG2 = assay: GSK_TCMDC: Percent inhibition of human HepG2 cell line. Test compounds present at 10uM.

Compound	Inhibition (Plasmodium falciparum [1])	Inhibition (Plasmodium falciparum [2])	Inhibition (HepG2)
CCN(CC)CCOc1ccc(C(O)(C#CC(O)(c2ccccc2)c2ccc(OCCN(CC)CC)cc2)c2ccccc2)cc1 (stereo not drawn)	99%	99%	81%
COc1ccc2nccc([C@@H](O)CN3CCC(NCc4cc5cccc(O)c5[nH]4)CC3)c2c1.O=C(O)C(=O)O	100%	35%	0%
COc1ccc(-c2ccc(NC(=O)c3ccccc3)cc2)cc1CN1CCCN(C)CC1.O=C(O)C(F)(F)F	92%	17%	24%
CCOc1cc(Cc2cnc(N)nc2N)cc(OCC)c1OCC	97%	0%	0%
O=C(Nc1cccc(CN2CCCN(Cc3ccc4c(c3)OCO4)CC2)c1)c1cc2ccccc2s1.O=C(O)C(F)(F)F	95%	11%	32%
O=C(NCCCCN1CCC(c2cccc3ccccc23)CC1)c1ccc(NC(=O)c2ccc(Cl)cc2)cc1	99%	39%	20%
O=C(c1cccc(-c2cccc(-c3nc4ccccc4[nH]3)c2)c1)N1CCCCC1CN1CCC(O)C1 (stereo not drawn)	100%	56%	66%
N#Cc1ccc2c(c1)CN(C1CCC(NC(=O)/C=C/c3cc(C(F)(F)F)cc(C(F)(F)F)c3)CC1)CCC2 (stereo not drawn)	95%	4%	34%
COc1ccc(NC(=O)NC2CCN(c3ccnc4cc(Cl)ccc34)C2)cc1.O=C(O)C(F)(F)F (stereo not drawn)	100%	69%	10%
COc1ccc2nccc(N3CCC(SCCNCc4ccc5c(n4)NC(=O)CO5)C3)c2n1.Cl (stereo not drawn)	100%	9%	30%
CN(CCCCNC(=O)/C=C/c1ccccc1)C1CC2(CCN(C(=O)OC(C)(C)C)CC2)c2ccccc21 (stereo not drawn)	87%	51%	11%
CC(C)(C)c1ccc(-c2csc(NC(=O)CC(c3ccccc3)c3ccccc3)n2)cc1	86%	64%	3%
Cc1ccc(Oc2cnn(C)c(=O)c2Nc2cccc(C(=O)NCCc3ccccn3)c2)c(C)c1	94%	94%	0%
COc1ccc(CN2CCN(Cc3cc(Cl)ccc3O)CC2CCO)c(C)c1C (stereo not drawn)	94%	76%	1%
CSc1ccccc1NC(=S)NC1CCN(CCCCCNC(=O)/C=C/c2ccc(Cl)c(Cl)c2)CC1	98%	27%	19%
COc1cccc(-c2csc(C(=O)NCC3CCN(Cc4ccc(C(C)(C)C)cc4)C3)c2)c1.O=C(O)C(F)(F)F (stereo not drawn)	95%	10%	30%

Compound	Inhibition (Plasmodium falciparum [1])	Inhibition (Plasmodium falciparum [2])	Inhibition (HepG2)
Cc1cc(=O)[nH]c2cc(Nc3ccnc(Nc4cccc(C(N)=O)c4)n3)ccc12.Cl	99%	98%	27%
COc1ccc(NC(=O)/C=C/c2ccccc2Cl)cc1OCCN1CCC(NC2CC2)CC1	100%	66%	23%
COc1cccc(OC)c1CN1CCC(N(C)CCCCCCCCN2CCC(OC(=O)Nc3ccccc3-c3ccccc3)CC2)CC1	99%	100%	100%
CSc1cccc(NC(=O)Nc2ccc(I)c(OCCN(C)C)c2)c1	97%	19%	14%
CC(Nc1nncc(-c2cccc(F)c2)n1)c1ccc(F)cc1 (stereo not drawn)	95%	89%	4%
COc1ccc2c(NN=Cc3ccccc3Cl)ccnc2c1	99%	46%	10%
O=C(NC1CCN(c2ccnc3cc(Cl)ccc23)C1)c1cccc(F)c1.O=C(O)C(F)(F)F (stereo not drawn)	95%	98%	30%
O=c1cc(NCCCNCc2ccc(C(F)(F)F)cc2F)[nH]c2ccccc12	93%	48%	1%
COc1cc(Nc2nccc(N3CCC(NC(=O)c4cccc(NC(C)=O)c4)C3)n2)cc(OC)c1OC (stereo not drawn)	98%	68%	9%
O=C(N[C@H]1CCN(Cc2ccc(OC3CCN(Cc4ccccc4)CC3)c(Cl)c2)C1)c1ccc(Cl)c(Cl)c1.O=C(O)C(F)(F)F	99%	11%	59%
NCC1CCCN1Cc1cccc(-c2ccc(-c3nc4cc(C(F)(F)F)ccc4[nH]3)cc2)c1.O=C(O)C(F)(F)F (stereo not drawn)	100%	95%	20%
CC(C)Cc1cn(-c2nc(C(=N)N)cs2)c2cc(Cl)ccc12	100%	98%	98%
CS(=O)(=O)Nc1ccc(-c2cnc3[nH]cc(-c4ccc(C(=O)O)cc4)c3c2)cc1	95%	45%	0%
CCn1c(-c2nc(-c3ccnc(N4CCN(C)CC4)c3)cnc2N)nc2cc(S(C)(=O)=O)ccc21	100%	76%	44%
c1ccc(Oc2ccc(Nc3ccnc(Nc4ccc(CN5CCOCC5)cc4)n3)cc2)cc1	92%	38%	46%
